Biological target: FAM134A
Assay: pooled miR-30 sensor sort-seq; sequence = guide strand
Conditions: shRNA

Sequence | sensor-assay potency score (higher = more potent)
TACACAGACTACAGTGACCTAA | -0.201
TAAGAGTGTAACTACTGGCCTG | -0.0872
TACCAGAGAATGGATGTCGGGC | -0.337
TTCTTGGTCTGACTGTACCAGA | -0.779
TATTTTTCAAGTCAACACCTGC | -0.352
TGAATCTGGAAGGTGAGCCAGC | -0.0919
TTGGCTTCTGCCTTCATGCTGT | 0.471
AAGAGTGTAACTACTGGCCTGA | 0.464
AACAGCAACACTCCTAGCCAGG | -1.64
TTCTTCACATCCACCACTGGGG | -0.152
TTCAAGTCAACACCTGCACAGA | -0.356
TTTCTTCACATCCACCACTGGG | -0.774

Biological target: FAM151A
Assay: as above
Conditions: shRNA

Sequence | sensor-assay potency score (higher = more potent)
AAAGATGTCATAGTAGACTTGG | 0.264
TAGCCTGTAGTAGACTCGGGTC | -0.281
TTCTACATTGACGTCAGCCTCC | -0.0868
TTGTGCTCCACTGTGACGGTGG | 0.185
TACATTGACGTCAGCCTCCAGG | -0.38
TAAGATGTCAGCGTTGATCCAT | 0.0658

Reference: the OligoGym collection
